In PubChem BioAssay (NCI):
About 79,000 compounds went through this panel and 15% of them were active in at least one assay; those are over-represented in the sample as a whole. Active and inactive are the calls of the source. Cut-off read from the data, not from the text of the source: active = growth inhibition above about 70%; inactive = the rest.

Legend:
[1] = NCI Yeast Anticancer Drug Screen. Data for the rad50 strain (AID 155);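 note: 0% = growth of vehicle-only cultures of the same strain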; conditions: S. cerevisiae rad50 strain growth inhibition, stronger effect = higher value
How it was run: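 Compounds were tested on a yeast strain with an engineered DNA damage repair alteration; the reported value is growth inhibition normalised to vehicle treatment.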

[2] = NCI Yeast Anticancer Drug Screen. Data for the mec2-1 strain (AID 157); conditions: S. cerevisiae mec2-1 strain, stronger effect = higher value
How it was run: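 Mutant yeast (mec2-1) grown with compound; growth inhibition relative to vehicle control reported.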

[3] = NCI Yeast Anticancer Drug Screen. Data for the sgs1 mgt1 strain (AID 161);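 note: 0% = growth of cultures given vehicle only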; conditions: S. cerevisiae sgs1 mgt1 strain, stronger effect = higher value
How it was run: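 This yeast growth screen uses a strain with defined DNA-repair lesions; compound-treated growth is compared with vehicle-treated growth.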

[4] = NCI Yeast Anticancer Drug Screen. Data for the cln2 rad14 strain (AID 165);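 note: 0% = growth equal to vehicle treated cultures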; conditions: S. cerevisiae cln2 rad14 strain, stronger effect = higher value
How it was run: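 Readout is yeast growth inhibition versus vehicle-treated controls, using a strain with cln2 and rad14 alterations exposed to compound.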

[5] = NCI Yeast Anticancer Drug Screen. Data for the bub3 strain (AID 167); conditions: S. cerevisiae bub3 mutant strain, stronger effect = higher value
How it was run: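 Growth of a checkpoint-deficient yeast mutant is measured after compound exposure. Values represent inhibition relative to vehicle.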

[6] = NCI Yeast Anticancer Drug Screen. Data for the mlh1 rad18 strain (AID 175); conditions: S. cerevisiae mlh1 rad18 strain growth inhibition, stronger effect = higher value
How it was run: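 Genetically defined yeast (DNA repair-deficient) exposed to compounds; growth inhibition determined relative to vehicle.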

[7] = at 5.0 µM (retest, dose inferred, filed as 0.5)
[8] = at 50.0 µM (retest, dose inferred, filed as 5.0)

Measured: growth inhibition

CC1=C(C(=S)Nc2ccc(Cl)c(C(=O)OC(C)C)c2)SCCO1
active: [1]; [8] 71% | [1]; at 50.0 µM 89.6% | [2]; at 50.0 µM 90.2% | [3]; [8] 90% | [3]; at 50.0 µM 91.5% | [5]; [8] 95% | [5]; at 50.0 µM 87.1%
inactive: [1]; [7] 27% | [2]; [7] 19% | [2]; [8] 54% | [3]; [7] 27% | [4]; [7] 25% | [4]; [8] 64% | [4]; at 50.0 µM 47.4% | [5]; [7] 26% | [6]; [7] 21% | [6]; [8] 50% | [6]; at 50.0 µM 63.8%

CCCCN(CCCC)CCCCCCNc1cc(OC)cc2cccnc12
inactive: [1]; [7] 4% | [1]; [8] 32% | [2]; [7] 1% | [2]; [8] 14% | [3]; [7] 3% | [3]; [8] 13% | [4]; [7] 5% | [4]; [8] 39% | [5]; [7] 9% | [5]; [8] 30% | [6]; [7] -4% | [6]; [8] 9%
active: [1]; at 50.0 µM 98.2% | [2]; at 50.0 µM 98.6% | [3]; at 50.0 µM 99% | [4]; at 50.0 µM 98.1% | [5]; at 50.0 µM 99% | [6]; at 50.0 µM 98.7%

O=C(Nc1cccnc1)c1ccc(CSc2ccc(Cl)cc2)o1
inactive: [1]; [7] 56% | [2]; [7] 41% | [3]; [7] 48% | [4]; [7] 40% | [5]; [7] 50% | [5]; [8] 63% | [6]; [7] 57%
active: [1]; [8] 97% | [1]; at 50.0 µM 90.6% | [2]; [8] 98% | [2]; at 50.0 µM 92.3% | [3]; [8] 97% | [3]; at 50.0 µM 93.8% | [4]; [8] 94% | [4]; at 50.0 µM 90.8% | [5]; at 50.0 µM 92.2% | [6]; [8] 94% | [6]; at 50.0 µM 92.2%

Nc1ccccc1SC(C[N+](=O)[O-])c1ccc2c(c1)OCO2 (stereo not given)
active: [1]; [7] 82% | [1]; [8] 99% | [1]; at 50.0 µM 98.8% | [2]; [7] 72% | [2]; [8] 100% | [2]; at 50.0 µM 99% | [3]; [8] 99% | [3]; at 50.0 µM 99% | [4]; [8] 99% | [4]; at 50.0 µM 97% | [5]; [7] 80% | [5]; [8] 100% | [5]; at 50.0 µM 98.5% | [6]; [8] 99% | [6]; at 50.0 µM 99%
inactive: [3]; [7] 69% | [4]; [7] 45% | [6]; [7] 65%

CC1OC(Oc2c(-c3ccc(O)c(O)c3O)oc3cc(O)ccc3c2=O)C(O)C(O)C1O (stereo not given)
inactive: [1]; [7] -4% | [1]; [8] -2% | [1]; at 50.0 µM 14.4% | [2]; [7] -10% | [2]; [8] -5% | [2]; at 50.0 µM 9.6% | [3]; [7] -5% | [3]; [8] 8% | [3]; at 50.0 µM 17.6% | [4]; [7] 3% | [4]; [8] -6% | [4]; at 50.0 µM 2.9% | [5]; [7] -3% | [5]; [8] -3% | [5]; at 50.0 µM -12.7% | [6]; [7] -5% | [6]; [8] -8% | [6]; at 50.0 µM 27.8%

O=C(Nc1ccccc1Cl)c1ccc(Cl)c(Cl)c1
inactive: [1]; [7] 4% | [1]; [8] 0% | [1]; at 50.0 µM -0.85% | [2]; [7] 4% | [2]; [8] 2% | [2]; at 50.0 µM 1% | [3]; [7] 1% | [3]; [8] 1% | [3]; at 50.0 µM 10.2% | [4]; [7] 2% | [4]; [8] -2% | [4]; at 50.0 µM 29.6% | [5]; [7] 1% | [5]; [8] -3% | [5]; at 50.0 µM 2.2% | [6]; [7] -1% | [6]; [8] 1% | [6]; at 50.0 µM -18.2%

CCCCN(C)N=Nc1c(C(N)=O)n[nH]c1C(C)C
inactive: [1]; [7] 14% | [2]; [7] -8% | [2]; [8] 21% | [2]; at 50.0 µM 24.4% | [3]; [7] -4% | [3]; [8] 52% | [3]; at 50.0 µM 29.4% | [4]; [7] -3% | [4]; [8] -5% | [4]; at 50.0 µM 1.15% | [5]; [7] -4% | [5]; [8] -10% | [5]; at 50.0 µM -24.2% | [6]; [7] 29% | [6]; at 50.0 µM 57.6%
active: [1]; [8] 84% | [1]; at 50.0 µM 79.7% | [6]; [8] 80%

NCCc1ccc2oc3cc(=O)c4ccccc4c-3nc2c1
inactive: [1]; [7] 3% | [1]; [8] 22% | [1]; at 50.0 µM 45.4% | [2]; [7] -1% | [2]; [8] 30% | [2]; at 50.0 µM 24.7% | [3]; [7] 7% | [3]; [8] 46% | [3]; at 50.0 µM 43.8% | [4]; [7] 1% | [4]; [8] 8% | [4]; at 50.0 µM 28.7% | [5]; [7] 0% | [5]; [8] 30% | [5]; at 50.0 µM 56.2% | [6]; [7] 3% | [6]; [8] 41%
active: [6]; at 50.0 µM 80.8%

CS/C(=N\C(=S)Nc1ccccc1)Nc1ccccc1
inactive: [1]; [7] 0% | [2]; [7] 25% | [3]; [7] 38% | [4]; [7] 22% | [5]; [7] 34% | [6]; [7] 22%
active: [1]; [8] 95% | [1]; at 50.0 µM 99.2% | [2]; [8] 94% | [2]; at 50.0 µM 99.4% | [3]; [8] 97% | [3]; at 50.0 µM 96.3% | [4]; [8] 96% | [4]; at 50.0 µM 97.3% | [5]; [8] 98% | [5]; at 50.0 µM 99% | [6]; [8] 95% | [6]; at 50.0 µM 98.1%

CCCCCCC(/C=C/c1ccccc1)=N\O
active: [1]; [8] 96% | [1]; at 50.0 µM 98.8% | [2]; [8] 96% | [2]; at 50.0 µM 98.7% | [3]; [8] 96% | [3]; at 50.0 µM 98.8% | [4]; [8] 96% | [4]; at 50.0 µM 98.2% | [5]; [8] 94% | [5]; at 50.0 µM 98.8% | [6]; [8] 95% | [6]; at 50.0 µM 99.2%
inactive: [1]; [7] 0% | [2]; [7] -1% | [3]; [7] 6% | [4]; [7] -10% | [5]; [7] -2% | [6]; [7] 2%
